# Data: paper PMC8384837, “Expanding the binding specificity for RNA recognition by a PUF domain”
# Positions count from the first letter of the chain named.
# How the values were obtained:
# Experiment in all cases: yeast three-hybrid, YBZ-1, SC-Leu-His + 0.5 mM 3-AT, 4 days
# Details in all cases: tags: N-Gal4 AD-HA kept; label: inside an RPR1-promoter hybrid RNA with tandem MS2 sites; ssRNA
# PUM1 PUF domain R5-GGR = PUM1 PUF domain R5-GGR (Homo sapiens, UniProt Q14671 828-1176, C1007G;R1008G;Q1011R)
# PUM1 PUF domain R5-GGR, sequence (Q14671 828-1176 C1007G/R1008G/Q1011R): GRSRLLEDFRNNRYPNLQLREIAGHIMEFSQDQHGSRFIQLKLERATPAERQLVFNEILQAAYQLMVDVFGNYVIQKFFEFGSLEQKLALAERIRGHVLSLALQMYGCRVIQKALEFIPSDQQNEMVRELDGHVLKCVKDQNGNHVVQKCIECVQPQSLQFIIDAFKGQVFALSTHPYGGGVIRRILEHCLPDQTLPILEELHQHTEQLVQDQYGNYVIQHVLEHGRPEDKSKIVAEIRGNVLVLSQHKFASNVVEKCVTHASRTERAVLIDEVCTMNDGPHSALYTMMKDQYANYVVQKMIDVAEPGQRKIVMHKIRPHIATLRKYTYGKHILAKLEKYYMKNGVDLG
# Method in brief: (§1)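 Repeat regions from input (SC-Leu) and selection (SC-Leu-His + 0.5 mM 3-AT) plates were PCR-amplified and Illumina-sequenced after four days of growth. The cells were strain YBZ-1 with a LexA–MS2 coat fusion and a HIS3 reporter, co-expressing Pumilio-1 PUF domain libraries and matching RNA elements from a centromeric plasmid. The interaction score is the log change in variant frequency from input to selection, taken in log2 with a pseudocount of 1 for absent variants.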
# PUM1 PUF domain R5-RHF = PUM1 PUF domain R5-RHF (Homo sapiens, UniProt Q14671 828-1176, C1007R;R1008H;Q1011F)
# PUM1 PUF domain R5-RHF, sequence (Q14671 828-1176 C1007R/R1008H/Q1011F): as the sequence (Q14671 828-1176 C1007G/R1008G/Q1011R) above, with G180R, G181H, R184F counted along it
# Method in brief: as §1
# PUM1 PUF domain R5-DRC = PUM1 PUF domain R5-DRC (Homo sapiens, UniProt Q14671 828-1176, C1007D;Q1011C)
# Method in brief: as §1
# PUM1 PUF domain R7-KYR = PUM1 PUF domain R7-KYR (Homo sapiens, UniProt Q14671 828-1176, S1079K;N1080Y;E1083R)
# Method in brief: as §1
# PUM1 PUF domain R1-KGS = PUM1 PUF domain R1-KGS (Homo sapiens, UniProt Q14671 828-1176, S863K;R864G;Q867S)
# PUM1 PUF domain R1-KGS, sequence (Q14671 828-1176 S863K/R864G/Q867S): as the sequence (Q14671 828-1176 C1007G/R1008G/Q1011R) above, with S36K, R37G, Q40S, G180C, G181R, R184Q counted along it
# Method in brief: as §1
# PUM1 PUF domain R3-EWS = PUM1 PUF domain R3-EWS (Homo sapiens, UniProt Q14671 828-1176, C935E;R936W;Q939S)
# Method in brief: as §1
# PUM1 PUF domain R3-GRP = PUM1 PUF domain R3-GRP (Homo sapiens, UniProt Q14671 828-1176, C935G;Q939P)
# Method in brief: as §1
# PUM1 PUF domain R3-SRC = PUM1 PUF domain R3-SRC (Homo sapiens, UniProt Q14671 828-1176, C935S;Q939C)
# Method in brief: as §1
# PUM1 PUF domain R4-ACG = PUM1 PUF domain R4-ACG (Homo sapiens, UniProt Q14671 828-1176, N971A;H972C;Q975G)
# PUM1 PUF domain R4-ACG, sequence (Q14671 828-1176 N971A/H972C/Q975G): as the sequence (Q14671 828-1176 C1007G/R1008G/Q1011R) above, with N144A, H145C, Q148G, G180C, G181R, R184Q counted along it
# Method in brief: as §1
# PUM1 PUF domain R4-GRA = PUM1 PUF domain R4-GRA (Homo sapiens, UniProt Q14671 828-1176, N971G;H972R;Q975A)
# PUM1 PUF domain R4-GRA, sequence (Q14671 828-1176 N971G/H972R/Q975A): as the sequence (Q14671 828-1176 C1007G/R1008G/Q1011R) above, with N144G, H145R, Q148A, G180C, G181R, R184Q counted along it
# Method in brief: as §1
# PUM1 PUF domain R2-RVE = PUM1 PUF domain R2-RVE (Homo sapiens, UniProt Q14671 828-1176, N899R;Y900V;Q903E)
# PUM1 PUF domain R2-RVE, sequence (Q14671 828-1176 N899R/Y900V/Q903E): as the sequence (Q14671 828-1176 C1007G/R1008G/Q1011R) above, with N72R, Y73V, Q76E, G180C, G181R, R184Q counted along it
# Method in brief: as §1
# PUM1 PUF domain R5-KPC = PUM1 PUF domain R5-KPC (Homo sapiens, UniProt Q14671 828-1176, C1007K;R1008P;Q1011C)
# Method in brief: as §1
# PUM1 PUF domain R7-RIQ = PUM1 PUF domain R7-RIQ (Homo sapiens, UniProt Q14671 828-1176, S1079R;N1080I;E1083Q)
# Method in brief: as §1
# PUM1 PUF domain R6-EWC = target: T1, PUM1 PUF domain R6-EWC (Homo sapiens, UniProt Q14671 828-1176, N1043E;Y1044W;Q1047C)
# T1 sequence: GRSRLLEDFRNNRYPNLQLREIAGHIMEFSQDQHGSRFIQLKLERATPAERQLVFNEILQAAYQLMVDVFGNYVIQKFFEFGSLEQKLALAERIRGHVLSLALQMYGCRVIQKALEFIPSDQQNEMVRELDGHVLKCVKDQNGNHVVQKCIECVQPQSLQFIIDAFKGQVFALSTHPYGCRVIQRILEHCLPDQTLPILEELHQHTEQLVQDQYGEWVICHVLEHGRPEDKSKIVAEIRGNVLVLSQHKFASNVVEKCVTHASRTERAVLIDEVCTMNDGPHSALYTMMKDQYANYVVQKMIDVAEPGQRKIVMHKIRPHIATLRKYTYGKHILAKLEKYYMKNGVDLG
# Method in brief: as §1
# PUM1 PUF domain R4-PFN = PUM1 PUF domain R4-PFN (Homo sapiens, UniProt Q14671 828-1176, N971P;H972F;Q975N)
# PUM1 PUF domain R4-PFN, sequence (Q14671 828-1176 N971P/H972F/Q975N): as the sequence (Q14671 828-1176 C1007G/R1008G/Q1011R) above, with N144P, H145F, Q148N, G180C, G181R, R184Q counted along it
# Method in brief: as §1
# PUM1 PUF domain R8-RFT = PUM1 PUF domain R8-RFT (Homo sapiens, UniProt Q14671 828-1176, N1122R;Y1123F;Q1126T)
# PUM1 PUF domain R8-RFT, sequence (Q14671 828-1176 N1122R/Y1123F/Q1126T): as the sequence (Q14671 828-1176 C1007G/R1008G/Q1011R) above, with G180C, G181R, R184Q, N295R, Y296F, Q299T counted along it
# Method in brief: as §1
# PUM1 PUF domain R8-HWG = PUM1 PUF domain R8-HWG (Homo sapiens, UniProt Q14671 828-1176, N1122H;Y1123W;Q1126G)
# PUM1 PUF domain R8-HWG, sequence (Q14671 828-1176 N1122H/Y1123W/Q1126G): as the sequence (Q14671 828-1176 C1007G/R1008G/Q1011R) above, with G180C, G181R, R184Q, N295H, Y296W, Q299G counted along it
# Method in brief: as §1
# PUM1 PUF domain R6-HYL = target: T2, PUM1 PUF domain R6-HYL (Homo sapiens, UniProt Q14671 828-1176, N1043H;Q1047L)
# T2 sequence: T1 sequence with E216H, W217Y, C220L
# Method in brief: as §1
# PUM1 PUF domain R8-YHR = PUM1 PUF domain R8-YHR (Homo sapiens, UniProt Q14671 828-1176, N1122Y;Y1123H;Q1126R)
# PUM1 PUF domain R8-YHR, sequence (Q14671 828-1176 N1122Y/Y1123H/Q1126R): as the sequence (Q14671 828-1176 C1007G/R1008G/Q1011R) above, with G180C, G181R, R184Q, N295Y, Y296H, Q299R counted along it
# Method in brief: as §1
# PUM1 PUF domain R8-LYC = PUM1 PUF domain R8-LYC (Homo sapiens, UniProt Q14671 828-1176, N1122L;Q1126C)
# Method in brief: as §1
sequence,measurement,setting,value
GGCUAGAACUAGUGGAUCCCCCGGCGCCCGGCGGCUCGAGCCCGGGUAAGUGUUAAUAGUCUGCAUGCCGCCGGGCGCCAUGCCUGCAGGUCGACUCUAGAAAACAUG,binding signal,PUM1 PUF domain R5-GGR,1.88 log2 enrichment (interaction score)
same,binding signal,PUM1 PUF domain R5-RHF,3.71 log2 enrichment (interaction score)
same,binding signal,PUM1 PUF domain R5-DRC,4.23 log2 enrichment (interaction score)
GGCUAGAACUAGUGGAUCCCCCGGCGCCCGGCGGCUCGAGCCCGGGUAAGUAUAAAUAGUCUGCAUGCCGCCGGGCGCCAUGCCUGCAGGUCGACUCUAGAAAACAUG,binding signal,PUM1 PUF domain R7-KYR,3.64 log2 enrichment (interaction score)
GGCUAGAACUAGUGGAUCCCCCGGCGCCCGGCGGCUCGAGCCCGGGUAAGUGUAAAUUGUCUGCAUGCCGCCGGGCGCCAUGCCUGCAGGUCGACUCUAGAAAACAUG,binding signal,PUM1 PUF domain R1-KGS,4.48 log2 enrichment (interaction score)
GGCUAGAACUAGUGGAUCCCCCGGCGCCCGGCGGCUCGAGCCCGGGUAAGUGUAAUUAGUCUGCAUGCCGCCGGGCGCCAUGCCUGCAGGUCGACUCUAGAAAACAUG,binding signal,PUM1 PUF domain R3-EWS,4.58 log2 enrichment (interaction score)
same,binding signal,PUM1 PUF domain R3-GRP,2.44 log2 enrichment (interaction score)
same,binding signal,PUM1 PUF domain R3-SRC,2.75 log2 enrichment (interaction score)
GGCUAGAACUAGUGGAUCCCCCGGCGCCCGGCGGCUCGAGCCCGGGUAAGUGUACAUAGUCUGCAUGCCGCCGGGCGCCAUGCCUGCAGGUCGACUCUAGAAAACAUG,binding signal,PUM1 PUF domain R4-ACG,1.1 log2 enrichment (interaction score)
same,binding signal,PUM1 PUF domain R4-GRA,1.92 log2 enrichment (interaction score)
GGCUAGAACUAGUGGAUCCCCCGGCGCCCGGCGGCUCGAGCCCGGGUAAGUGUAAAGAGUCUGCAUGCCGCCGGGCGCCAUGCCUGCAGGUCGACUCUAGAAAACAUG,binding signal,PUM1 PUF domain R2-RVE,2.9 log2 enrichment (interaction score)
GGCUAGAACUAGUGGAUCCCCCGGCGCCCGGCGGCUCGAGCCCGGGUAAGUGUCAAUAGUCUGCAUGCCGCCGGGCGCCAUGCCUGCAGGUCGACUCUAGAAAACAUG,binding signal,PUM1 PUF domain R5-GGR,4.92 log2 enrichment (interaction score)
same,binding signal,PUM1 PUF domain R5-RHF,2.99 log2 enrichment (interaction score)
same,binding signal,PUM1 PUF domain R5-KPC,4.19 log2 enrichment (interaction score)
same,binding signal,PUM1 PUF domain R5-DRC,3.58 log2 enrichment (interaction score)
GGCUAGAACUAGUGGAUCCCCCGGCGCCCGGCGGCUCGAGCCCGGGUAAGUGUAAGUAGUCUGCAUGCCGCCGGGCGCCAUGCCUGCAGGUCGACUCUAGAAAACAUG,binding signal,PUM1 PUF domain R3-EWS,5.34 log2 enrichment (interaction score)
same,binding signal,PUM1 PUF domain R3-GRP,3.91 log2 enrichment (interaction score)
same,binding signal,PUM1 PUF domain R3-SRC,4.05 log2 enrichment (interaction score)
GGCUAGAACUAGUGGAUCCCCCGGCGCCCGGCGGCUCGAGCCCGGGUAAGUUUAAAUAGUCUGCAUGCCGCCGGGCGCCAUGCCUGCAGGUCGACUCUAGAAAACAUG,binding signal,PUM1 PUF domain R7-RIQ,4.25 log2 enrichment (interaction score)
GGCUAGAACUAGUGGAUCCCCCGGCGCCCGGCGGCUCGAGCCCGGGUAAGUGGAAAUAGUCUGCAUGCCGCCGGGCGCCAUGCCUGCAGGUCGACUCUAGAAAACAUG,binding signal,PUM1 PUF domain R6-EWC,3.23 log2 enrichment (interaction score)
GGCUAGAACUAGUGGAUCCCCCGGCGCCCGGCGGCUCGAGCCCGGGUAAGUGUAUAUAGUCUGCAUGCCGCCGGGCGCCAUGCCUGCAGGUCGACUCUAGAAAACAUG,binding signal,PUM1 PUF domain R4-ACG,0.66 log2 enrichment (interaction score)
same,binding signal,PUM1 PUF domain R4-PFN,6.39 log2 enrichment (interaction score)
same,binding signal,PUM1 PUF domain R4-GRA,2.46 log2 enrichment (interaction score)
GGCUAGAACUAGUGGAUCCCCCGGCGCCCGGCGGCUCGAGCCCGGGUAAGUGUAAAUAGUCUGCAUGCCGCCGGGCGCCAUGCCUGCAGGUCGACUCUAGAAAACAUG,binding signal,PUM1 PUF domain R4-ACG,3.13 log2 enrichment (interaction score)
same,binding signal,PUM1 PUF domain R8-RFT,4.66 log2 enrichment (interaction score)
same,binding signal,PUM1 PUF domain R8-HWG,4.47 log2 enrichment (interaction score)
same,binding signal,PUM1 PUF domain R4-GRA,4.39 log2 enrichment (interaction score)
same,binding signal,PUM1 PUF domain R3-EWS,3.46 log2 enrichment (interaction score)
same,binding signal,PUM1 PUF domain R6-HYL,3.8 log2 enrichment (interaction score)
same,binding signal,PUM1 PUF domain R3-GRP,4.87 log2 enrichment (interaction score)
same,binding signal,PUM1 PUF domain R3-SRC,2.73 log2 enrichment (interaction score)
same,binding signal,PUM1 PUF domain R7-KYR,2.75 log2 enrichment (interaction score)
same,binding signal,PUM1 PUF domain R5-DRC,3.83 log2 enrichment (interaction score)
GGCUAGAACUAGUGGAUCCCCCGGCGCCCGGCGGCUCGAGCCCGGGUAAGUGUAAAUCGUCUGCAUGCCGCCGGGCGCCAUGCCUGCAGGUCGACUCUAGAAAACAUG,binding signal,PUM1 PUF domain R1-KGS,5.23 log2 enrichment (interaction score)
GGCUAGAACUAGUGGAUCCCCCGGCGCCCGGCGGCUCGAGCCCGGGUAAGCGUAAAUAGUCUGCAUGCCGCCGGGCGCCAUGCCUGCAGGUCGACUCUAGAAAACAUG,binding signal,PUM1 PUF domain R8-RFT,5.64 log2 enrichment (interaction score)
same,binding signal,PUM1 PUF domain R8-HWG,4.11 log2 enrichment (interaction score)
same,binding signal,PUM1 PUF domain R8-YHR,3.34 log2 enrichment (interaction score)
same,binding signal,PUM1 PUF domain R8-LYC,2.73 log2 enrichment (interaction score)
GGCUAGAACUAGUGGAUCCCCCGGCGCCCGGCGGCUCGAGCCCGGGUAAGUCUAAAUAGUCUGCAUGCCGCCGGGCGCCAUGCCUGCAGGUCGACUCUAGAAAACAUG,binding signal,PUM1 PUF domain R7-KYR,5.86 log2 enrichment (interaction score)
